Results as given in the supplement of paper PMC11732987, “Enantioselective OTUD7B fragment discovery through chemoproteomics screening and high-throughput optimisation” (Communications Chemistry, 2025).

Legend:
Assay in all cases: log2 ratio of Biotin-Ahx-Ub-VS probe labelling (fragment/DMSO); higher = less target engagement (more negative = stronger competition), active = hit call of the paper (q ≤ 0.05, log2 ratio ≤ -1)
Conditions in all cases: compound concentration: 200 uM; treatment time: 3 h
ALG13 = target: T1, ALG13 (UniProt Q9NP73)
T1 sequence (whole entry): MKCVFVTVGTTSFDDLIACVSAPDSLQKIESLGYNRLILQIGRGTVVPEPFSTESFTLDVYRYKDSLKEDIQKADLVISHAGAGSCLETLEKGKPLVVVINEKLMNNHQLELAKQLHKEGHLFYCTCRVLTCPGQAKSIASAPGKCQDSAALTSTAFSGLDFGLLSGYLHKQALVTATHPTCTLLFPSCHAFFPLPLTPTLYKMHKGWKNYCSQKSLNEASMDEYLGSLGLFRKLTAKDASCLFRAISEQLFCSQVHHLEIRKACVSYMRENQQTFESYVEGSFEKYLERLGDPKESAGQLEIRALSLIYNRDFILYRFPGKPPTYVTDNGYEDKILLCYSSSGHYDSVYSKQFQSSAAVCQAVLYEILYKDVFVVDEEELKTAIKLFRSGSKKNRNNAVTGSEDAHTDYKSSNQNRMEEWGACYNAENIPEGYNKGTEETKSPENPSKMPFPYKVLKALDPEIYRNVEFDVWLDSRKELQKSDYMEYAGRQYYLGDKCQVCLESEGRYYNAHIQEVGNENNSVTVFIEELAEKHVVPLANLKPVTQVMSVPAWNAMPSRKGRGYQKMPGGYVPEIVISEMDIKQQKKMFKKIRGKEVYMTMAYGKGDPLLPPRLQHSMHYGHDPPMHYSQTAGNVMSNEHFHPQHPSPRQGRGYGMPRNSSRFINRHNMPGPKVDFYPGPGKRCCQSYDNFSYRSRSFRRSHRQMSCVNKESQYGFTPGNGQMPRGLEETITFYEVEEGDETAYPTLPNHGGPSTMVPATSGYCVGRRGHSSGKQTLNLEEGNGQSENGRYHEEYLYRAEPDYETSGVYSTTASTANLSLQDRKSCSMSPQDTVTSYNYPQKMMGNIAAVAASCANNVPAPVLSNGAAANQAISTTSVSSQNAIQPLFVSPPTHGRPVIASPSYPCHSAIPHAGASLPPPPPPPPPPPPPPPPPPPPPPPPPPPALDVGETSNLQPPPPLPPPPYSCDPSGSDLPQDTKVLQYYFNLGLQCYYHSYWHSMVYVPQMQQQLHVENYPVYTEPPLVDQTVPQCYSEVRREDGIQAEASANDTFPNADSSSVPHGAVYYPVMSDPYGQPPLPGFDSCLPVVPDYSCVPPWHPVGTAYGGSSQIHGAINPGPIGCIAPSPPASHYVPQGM
Method in brief: (§1)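 Fragment (200 µM) or vehicle was incubated for 3 h with triplicate HEK293T lysate samples of 495 µg, which were then treated with Biotin-Ahx-Ub-VS at 0.5 µM final for 1 h. Labelled DUBs were enriched on NeutrAvidin, digested with LysC and trypsin, and analysed by diaPASEF LC-MS/MS. Values are average log2 fragment/vehicle ratios from an unpaired t-test on global-median-normalised Spectronaut label-free quantities, using proteins with ≥2 unique peptides.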

ATXN3 = ATXN3 (UniProt P54252)
Method in brief: as §1

BAP1 = target: T2, BAP1 (UniProt Q92560)
T2 sequence (whole entry): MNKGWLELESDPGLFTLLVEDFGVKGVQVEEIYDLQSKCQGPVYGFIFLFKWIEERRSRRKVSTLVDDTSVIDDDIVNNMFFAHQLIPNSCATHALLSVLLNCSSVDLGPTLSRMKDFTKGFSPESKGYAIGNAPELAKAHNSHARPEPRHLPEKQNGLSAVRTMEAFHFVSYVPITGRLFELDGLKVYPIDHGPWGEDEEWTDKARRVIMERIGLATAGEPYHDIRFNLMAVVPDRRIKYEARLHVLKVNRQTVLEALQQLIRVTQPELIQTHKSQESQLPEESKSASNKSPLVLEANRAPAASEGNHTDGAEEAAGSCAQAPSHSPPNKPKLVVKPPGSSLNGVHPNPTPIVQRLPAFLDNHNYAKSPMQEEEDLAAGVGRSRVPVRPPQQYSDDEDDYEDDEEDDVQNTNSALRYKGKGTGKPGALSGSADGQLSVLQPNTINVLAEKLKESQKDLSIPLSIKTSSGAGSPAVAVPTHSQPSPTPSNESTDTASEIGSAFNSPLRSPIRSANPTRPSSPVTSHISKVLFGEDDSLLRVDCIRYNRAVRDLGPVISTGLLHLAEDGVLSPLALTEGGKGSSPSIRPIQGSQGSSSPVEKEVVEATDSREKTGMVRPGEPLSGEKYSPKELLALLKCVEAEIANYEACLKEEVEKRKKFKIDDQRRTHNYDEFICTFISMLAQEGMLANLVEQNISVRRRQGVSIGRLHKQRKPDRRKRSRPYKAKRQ
Method in brief: as §1

EIF3F = EIF3F (UniProt O00303)
Method in brief: as §1

EIF3H = EIF3H (UniProt O15372)
Method in brief: as §1

FAM105A = target: T3, FAM105A (UniProt Q9NUU6)
T3 sequence (whole entry): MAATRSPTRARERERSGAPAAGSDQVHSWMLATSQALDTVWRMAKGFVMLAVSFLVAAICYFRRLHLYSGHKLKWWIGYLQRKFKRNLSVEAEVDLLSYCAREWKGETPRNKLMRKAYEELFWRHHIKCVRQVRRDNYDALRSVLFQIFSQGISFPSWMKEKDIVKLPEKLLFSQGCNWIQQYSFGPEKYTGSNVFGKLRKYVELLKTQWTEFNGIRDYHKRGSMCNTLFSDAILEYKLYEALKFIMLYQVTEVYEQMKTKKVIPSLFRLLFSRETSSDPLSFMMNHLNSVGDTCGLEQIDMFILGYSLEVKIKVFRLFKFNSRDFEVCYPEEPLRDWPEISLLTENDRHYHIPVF
Method in brief: as §1

OTUB1 = OTUB1 (UniProt Q96FW1)
Method in brief: as §1

OTUD4 = target: T4, OTUD4 (UniProt Q01804)
T4 sequence (whole entry): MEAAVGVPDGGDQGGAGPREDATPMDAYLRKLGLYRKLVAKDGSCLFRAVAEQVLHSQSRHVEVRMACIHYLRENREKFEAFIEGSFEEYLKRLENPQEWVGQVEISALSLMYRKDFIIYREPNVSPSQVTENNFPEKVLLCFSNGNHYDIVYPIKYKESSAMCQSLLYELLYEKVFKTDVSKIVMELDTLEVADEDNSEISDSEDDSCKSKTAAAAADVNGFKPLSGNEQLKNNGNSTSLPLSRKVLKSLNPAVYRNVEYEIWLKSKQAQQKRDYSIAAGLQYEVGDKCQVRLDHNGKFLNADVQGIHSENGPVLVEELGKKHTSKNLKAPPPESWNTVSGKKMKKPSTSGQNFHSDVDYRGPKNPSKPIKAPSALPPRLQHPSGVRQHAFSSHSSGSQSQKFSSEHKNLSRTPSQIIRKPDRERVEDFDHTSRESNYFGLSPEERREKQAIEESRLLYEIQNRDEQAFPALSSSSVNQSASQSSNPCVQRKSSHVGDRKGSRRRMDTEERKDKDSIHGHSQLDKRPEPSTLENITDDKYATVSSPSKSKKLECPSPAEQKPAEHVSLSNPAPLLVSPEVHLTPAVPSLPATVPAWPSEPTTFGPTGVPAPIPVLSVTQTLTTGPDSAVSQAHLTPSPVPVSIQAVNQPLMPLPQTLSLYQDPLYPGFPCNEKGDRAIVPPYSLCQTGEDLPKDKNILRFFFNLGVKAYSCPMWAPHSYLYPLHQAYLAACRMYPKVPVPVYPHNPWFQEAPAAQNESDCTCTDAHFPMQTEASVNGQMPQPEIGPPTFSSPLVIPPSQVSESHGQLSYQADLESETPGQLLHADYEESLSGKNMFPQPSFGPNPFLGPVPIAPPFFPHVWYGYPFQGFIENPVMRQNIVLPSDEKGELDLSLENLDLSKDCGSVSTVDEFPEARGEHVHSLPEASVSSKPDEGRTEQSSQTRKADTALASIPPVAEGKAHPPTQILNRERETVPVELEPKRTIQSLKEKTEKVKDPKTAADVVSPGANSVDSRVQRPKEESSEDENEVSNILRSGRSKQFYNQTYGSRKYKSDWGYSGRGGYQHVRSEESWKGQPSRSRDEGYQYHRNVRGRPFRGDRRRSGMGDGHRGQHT
Method in brief: as §1

OTUD5 = target: T5, OTUD5 (UniProt Q96G74)
T5 sequence (whole entry): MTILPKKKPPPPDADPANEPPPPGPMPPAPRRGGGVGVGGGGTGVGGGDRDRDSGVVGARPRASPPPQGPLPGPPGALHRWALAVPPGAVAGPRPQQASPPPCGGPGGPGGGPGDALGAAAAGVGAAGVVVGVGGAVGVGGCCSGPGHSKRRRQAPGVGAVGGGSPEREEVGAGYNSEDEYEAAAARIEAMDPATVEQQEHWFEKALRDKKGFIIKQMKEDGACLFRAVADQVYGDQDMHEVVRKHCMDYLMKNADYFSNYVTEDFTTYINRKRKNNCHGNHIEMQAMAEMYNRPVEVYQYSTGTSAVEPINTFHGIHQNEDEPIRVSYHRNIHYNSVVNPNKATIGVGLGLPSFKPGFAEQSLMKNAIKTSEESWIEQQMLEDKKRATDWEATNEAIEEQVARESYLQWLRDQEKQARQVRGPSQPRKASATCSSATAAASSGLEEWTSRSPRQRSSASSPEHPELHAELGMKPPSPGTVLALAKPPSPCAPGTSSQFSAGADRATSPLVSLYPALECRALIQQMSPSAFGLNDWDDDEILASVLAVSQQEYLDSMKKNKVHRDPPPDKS
Method in brief: as §1

Measured: log2 ratio of Biotin-Ahx-Ub-VS probe labelling

OTUB1, sequence (Q96FW1 whole entry): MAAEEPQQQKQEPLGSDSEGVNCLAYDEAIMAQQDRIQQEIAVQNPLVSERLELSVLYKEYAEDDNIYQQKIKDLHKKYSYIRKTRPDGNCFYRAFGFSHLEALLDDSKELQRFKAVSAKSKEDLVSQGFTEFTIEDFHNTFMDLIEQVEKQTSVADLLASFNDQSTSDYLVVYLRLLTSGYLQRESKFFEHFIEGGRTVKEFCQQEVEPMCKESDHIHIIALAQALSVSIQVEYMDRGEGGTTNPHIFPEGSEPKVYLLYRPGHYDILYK
EIF3F, sequence (O00303 whole entry): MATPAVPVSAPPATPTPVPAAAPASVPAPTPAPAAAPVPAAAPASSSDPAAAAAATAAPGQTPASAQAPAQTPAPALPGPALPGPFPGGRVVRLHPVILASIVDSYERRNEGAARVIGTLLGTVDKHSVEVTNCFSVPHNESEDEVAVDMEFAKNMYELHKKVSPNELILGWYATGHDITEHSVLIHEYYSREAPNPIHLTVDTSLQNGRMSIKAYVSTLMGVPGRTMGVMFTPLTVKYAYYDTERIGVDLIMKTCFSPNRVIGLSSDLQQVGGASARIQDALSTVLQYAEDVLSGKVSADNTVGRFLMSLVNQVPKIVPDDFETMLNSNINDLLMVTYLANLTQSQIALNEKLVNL
EIF3H, sequence (O15372 whole entry): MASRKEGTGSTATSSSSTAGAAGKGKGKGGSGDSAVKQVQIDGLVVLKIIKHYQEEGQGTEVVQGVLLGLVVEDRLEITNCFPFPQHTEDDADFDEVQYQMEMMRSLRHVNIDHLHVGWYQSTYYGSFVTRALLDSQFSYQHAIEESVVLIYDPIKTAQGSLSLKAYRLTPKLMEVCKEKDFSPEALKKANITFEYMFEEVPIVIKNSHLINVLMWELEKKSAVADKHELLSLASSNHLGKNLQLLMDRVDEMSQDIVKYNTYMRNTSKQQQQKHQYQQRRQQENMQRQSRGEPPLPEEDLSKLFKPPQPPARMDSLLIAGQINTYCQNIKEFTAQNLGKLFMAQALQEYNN
ATXN3, sequence (P54252 whole entry): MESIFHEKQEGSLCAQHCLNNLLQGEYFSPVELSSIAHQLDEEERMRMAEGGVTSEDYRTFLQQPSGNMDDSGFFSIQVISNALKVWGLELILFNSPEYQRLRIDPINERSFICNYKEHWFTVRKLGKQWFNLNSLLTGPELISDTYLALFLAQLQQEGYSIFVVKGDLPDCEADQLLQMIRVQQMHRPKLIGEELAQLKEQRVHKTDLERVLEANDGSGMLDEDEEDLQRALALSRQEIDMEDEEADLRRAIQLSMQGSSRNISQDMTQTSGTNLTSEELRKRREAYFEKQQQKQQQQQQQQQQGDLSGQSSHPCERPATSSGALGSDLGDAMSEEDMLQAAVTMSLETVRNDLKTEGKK

C/C(=C\CNC(=O)CCl)c1cnn(C)c1.Cl
active: BAP1 -1.56
inactive: ALG13 0.0802 | ATXN3 -0.277 | EIF3F -0.217 | EIF3H 0.0454 | FAM105A 0.298 | OTUB1 -0.376 | OTUD4 0.00615 | OTUD5 -0.115
